Measurements reported in PubChem BioAssay AID1851 (National Center for Advancing Translational Sciences (NCATS), 2009).
Out of some 16,000 compounds screened, about 5,700 (36%) were called active. About 24% were inconclusive and are not listed. Calls come from the whole dose curve; as a rule, active = well fitted curve in the direction sought with a large enough effect; inconclusive = small, poorly fitted or top-dose-only effect, or effect the other way; inactive = no such curve, though single readings can be large or run the other way. This is one part of the list.

Each compound was assayed against Cytochrome P450 1A2 (Homo sapiens) (UniProt P05177) (assay: Cytochrome panel assay with activity outcomes). Details: recombinant CYP, pro-luciferin dealkylation, luminescence, p450-cyp1a2; series mostly up to 57.1 µM; activity, negative = inhibition: at the top concentration.
Chain of Cytochrome P450 1A2 (Homo sapiens) (P05177 whole entry, looked up): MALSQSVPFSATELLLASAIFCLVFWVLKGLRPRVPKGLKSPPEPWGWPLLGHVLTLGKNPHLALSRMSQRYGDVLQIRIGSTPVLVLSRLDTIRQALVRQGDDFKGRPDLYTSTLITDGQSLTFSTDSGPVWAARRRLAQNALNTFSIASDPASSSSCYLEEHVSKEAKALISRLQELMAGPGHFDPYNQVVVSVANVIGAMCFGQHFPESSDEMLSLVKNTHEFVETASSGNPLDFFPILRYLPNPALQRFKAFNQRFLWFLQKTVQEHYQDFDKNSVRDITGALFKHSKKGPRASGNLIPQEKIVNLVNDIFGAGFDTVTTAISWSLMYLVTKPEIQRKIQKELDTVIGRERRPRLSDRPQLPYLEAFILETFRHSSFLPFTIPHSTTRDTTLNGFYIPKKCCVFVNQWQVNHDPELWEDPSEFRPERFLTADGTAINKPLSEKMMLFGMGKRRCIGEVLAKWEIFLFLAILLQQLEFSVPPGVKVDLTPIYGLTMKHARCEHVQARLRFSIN
% is set by controls: 0 for no effect and ±100 for the full control effect.

activity, negative = inhibition, inactive:
C[C@@]12C[C@H](O)[C@@H]3[C@H](CCC4=CC(=O)CC[C@]43C)[C@H]1CC[C@@H]2c1csc(N)n1 -9.78% [at 2.29 µM]
Cc1ccccc1N1CCN(S(=O)(=O)C[C@@]23CC[C@H](C[C@H]2NC(=O)[C@@H](N)CCS(C)(=O)=O)C3(C)C)CC1 -1.31%
CS[C@]12C(=O)C[C@]3(C)[C@@H](CC[C@@]3(O)C(=O)CO)[C@@H]1CCC1=CC(=O)CC[C@]12C -24.3% [at 2.29 µM]
CCC(=O)N1CCc2cc(S(=O)(=O)NC(C(=O)NCc3ccc(F)cc3)C(C)C)ccc21 (configuration not stated) -20.8%
CC(=O)Nc1ccc(Cc2ccc3[nH]c(=O)cc(C)c3c2)cc1 -17% [at 11.4 µM]
C=CC[N+]1(CC#CCOC(c2ccccc2)c2ccccc2)CCOCC1 -6.25%
CCN1C(=O)[C@H]2[C@H]3[C@H](O)[C@H](O)C/C(=N/O[C@@H]4O[C@@H](COC(C)=O)[C@@H](OC(C)=O)[C@@H](OC(C)=O)[C@H]4OC(C)=O)[C@H]3CC[C@@H]2C1=O -5.44% [at 11.4 µM]
CCC(CC)c1nnc(NC(=O)c2cccc(S(=O)(=O)N3CCc4ccccc43)c2)s1 -6.18%
O=C(c1cc(C(F)(F)F)cc(C(F)(F)F)c1)N1CCC2(CCCN(Cc3ccncc3)C2)CC1 -16.3%
CCOC(=O)C1CCN(c2c(NCc3ccc(C(=O)NCCC(C)C)cc3)c(=O)c2=O)CC1 -20.9%
O=C(Nc1cccc(F)c1)N1CCCC2(CCN(S(=O)(=O)c3ccccc3)CC2)C1 -20%
N#Cc1ccc(CN2CCC3(CC2)CCN(S(=O)(=O)c2ccccc2)CC3)cc1 -22.8%
NCCCS(=O)(=O)O -4.72%
C=CC[C@@H]1C=C[C@@H](O/N=C(/C)CCC(=O)OC[C@@H]2O[C@H](C#Cc3ccccc3)C=C[C@@H]2Oc2ccc(C)cc2)[C@@H](CO)O1 4% [at 11.4 µM]
O=C(NC(=S)NNC(=O)c1cccs1)c1ccco1 12.9%
C[C@@H]1C[C@@H]2[C@H]3CCC4=CC(=O)C=C[C@]4(C)[C@]3(F)[C@@H](O)C[C@]2(C)[C@@]1(O)C(=O)CO -7.24% [at 25.6 µM]
Nc1nc(SCC(=O)O)[nH]c(=O)c1N -10.3% [at 11.4 µM]
Cc1ccc(S(=O)(=O)N(CC(=O)NCCC2=CCCCC2)Cc2ccccc2F)cc1 -16.5%
CCCCCOc1ccc(NC(=O)C(=O)NCCC2=CCCCC2)cc1 2.05%
COc1ccc(C(=O)CN2C(=O)NC(C)(c3ccccc3)C2=O)cc1OC (configuration not stated) -23.5%
CC(=O)Nc1ccc(S(=O)(=O)NC(CC(=O)NCCC2=CCCCC2)C(C)C)cc1 (configuration not stated) -6.14%
COc1ccc(OC)c(C(=O)CN2C(=O)NC(C)(c3ccccc3)C2=O)c1 (configuration not stated) -19.8%
Cc1nc2ncnn2c(C)c1CCC(=O)NCCC1=CCCCC1 -4.9%
CO/N=C\c1ccc(C(=O)N2[C@H](c3ccc(C)cc3)[C@@H](C)CC[C@H]2C(=O)OC)cc1 -13.4% [at 11.4 µM]
CC(C)(C)C(=O)[C@H]([C@@H](c1ccccc1)N1CCOCC1)N1CCOCC1 -6.91% [at 11.4 µM]
c1ccc([C@H](CCN2CCCC2)c2ccccn2)cc1 -14.8% [at 11.4 µM]
Cc1cc(C(F)F)n2nc(C(=O)Nc3sc4c(c3C#N)CCC(C)C4)nc2n1 (configuration not stated) -23.3%
CC(C)=CCC/C(C)=C/CO/N=C1/C[C@@H](O)[C@@H](O)[C@@H]2[C@@H]3C(=O)N(Cc4ccc5c(c4)OCO5)C(=O)[C@H]3CC[C@H]12 -9.49% [at 11.4 µM]
CCOc1ccc(CNC(=O)C2CCC(=O)N2C2CCCC2)cc1OC (configuration not stated) -20.8%
CCOc1cc(CN2CCN(c3ccc(C(C)=O)cc3)CC2)ccc1OC 0.863%
CO[C@@H]1COC(=O)[C@H](C)NC(=O)C/C=C\[C@@H](C)[C@@H](NS(=O)(=O)c2ccc(C)cc2)COC(=O)C/C=C\[C@@H]1C -6.59% [at 11.4 µM]
O=C(Nc1ccccc1)N1CCOCC1 -29.9%
COC(=O)N1CCC2(CC1)CN(C(=O)Nc1ccccc1)C2 -10.2%
COC(=O)[C@@]1(Cc2ccc(OC)cc2)[C@H]2c3cc(C(=O)N4CCCC4)n(Cc4ccc(C(F)(F)F)nc4)c3C[C@H]2CN1C(=O)c1ccccc1 -14.5%
CC(C)(CC(=O)Nc1ccccc1)C(=O)O -15.9% [at 11.4 µM]
CC(C)(C)NC[C@H](O)COc1cccc2[nH]c(=O)[nH]c12 -2.92%
C=CCOc1ccc(CNC(C)(C)CO)cc1OCC -3.94%
O=C1c2ccccc2C(=O)N1CC1c2ccccc2CCN1S(=O)(=O)c1ccccc1 (configuration not stated) -6.98%
COc1ccc(CCNC(=O)C2CCN(S(=O)(=O)N3CC(C)CC(C)C3)CC2)cc1OC (configuration not stated) 0.643%
COC(=O)[C@H](CCSC)NC(=O)C/C=C\[C@@H](C)CO 2.44% [at 11.4 µM]
CNc1oc(C)nc1S(=O)(=O)c1ccc(C)cc1 -11.6%
Cc1ccc(S(=O)(=O)c2cc(C#N)c(=O)[nH]c2N)cc1 10.9%
NNC(=O)c1ccc[n+](CCc2ccccc2)c1 -20.6% [at 11.4 µM]
NC(N)=Nc1ccc(-c2ccc(N=C(N)N)cc2)cc1 -1.39% [at 11.4 µM]
O=C(c1ccncc1)N1CCC2(CC1)CN(Cc1cc(C(F)(F)F)cc(C(F)(F)F)c1)C2 3.54%
Cc1ccc(C2C(C(=O)c3sc(C)nc3C)=C(O)C(=O)N2CCN2CCOCC2)o1 (configuration not stated) -8.98%
CCCc1cc(=O)oc2cc(OCc3cc(OC)c(OC)c(OC)c3)c(Cl)cc12 -5.56%
CO[C@@H]1COC(=O)[C@@H](C)NC(=O)C/C=C\[C@@H](C)[C@H](NS(=O)(=O)c2ccc(C)cc2)COC(=O)[C@H](C)NC(=O)C/C=C\[C@H]1C 1.37% [at 11.4 µM]
CC(C)=NOCc1cccc(-c2cc(-c3ccccc3)no2)c1 1.37% [at 11.4 µM]
NCS(=O)(=O)O -5.62% [at 2.29 µM]
CC(C)CC(=O)N1CCC(N2CCN(c3ccccc3)CC2)CC1 -29.8%
O=C(c1ccncc1)N1CCC2(CC1)CCN(c1ccccc1)CC2 -23.6%
Nc1ncnc2c1nc(Sc1ccc(Cl)cc1)n2[C@@H]1O[C@H]2COP(=O)(O)O[C@@H]2[C@H]1O -8.07%

AC50, active:
Cc1sc2nc(SCC(=O)C(C)(C)C)n(Cc3ccco3)c(=O)c2c1C 891 nM
COc1cccc(C(=O)Nc2cc(C(F)(F)F)ccc2Cl)c1 2510 nM
COc1ccccc1OCCCCCc1c(C)n[nH]c1C 1780 nM
Cc1ccc(/C=C/C(=O)c2nc3ccccc3[nH]2)cc1 1780 nM
COC(=O)Nc1ccc2[nH]cc(CCNC(C)=O)c2c1 316 nM
Clc1ccccc1CSc1nnc(-c2ccncc2)o1 794 nM
N#Cc1cc(-c2ccc(Cl)cc2)cnc1Sc1ccc(F)cc1 112 nM
c1cncc(-c2nc(N3CCNCC3)c3ccccc3n2)c1 2510 nM
O=C(NCCCn1ccnc1)c1ccc(Br)c(S(=O)(=O)N2CCOCC2)c1 1780 nM
COCC(=O)N1CCC2(CC1)CCN(c1cccc(-c3ccccc3)c1)CC2 5010 nM
CCOC(=O)c1sc(NC(=O)CSc2nc(C)cc(C)n2)c(C#N)c1C 10000 nM
O=C(O)c1ccccc1C(=O)NCc1ccc(F)cc1 5010 nM
N#Cc1cccc(-c2nc(NCc3cccnc3)c3ccccc3n2)c1 251 nM
CN(c1ccccc1)c1nc(-n2ccnc2)nc(-n2ccnc2)n1 158 nM
c1ccc(CNc2nc(-c3ccc4c(c3)OCO4)nc3ccccc23)cc1 501 nM
c1ccc2cc(Sc3ncnc4c3oc3ccccc34)ccc2c1 1580 nM
O=C(COc1ccc(Cl)cc1)NCCC1=CCCCC1 11200 nM
CC1(c2ccccc2)NC(=O)N(CC(=O)NCCC2=CCCCC2)C1=O (configuration not stated) 11200 nM
O=C(CN1CCN(c2ncccn2)CC1)NCCC1=CCCCC1 1580 nM
CCC(C)n1nnc2c(=O)oc3ccccc3c21 (configuration not stated) 708 nM
Cc1ccccc1-c1cc(-c2ccccc2O)on1 2510 nM
Nc1nc(-c2ccccc2)cc(-c2ccccc2O)n1 631 nM
Oc1ccccc1-c1cc(-c2ccccc2)no1 1260 nM
CC(=O)N1CCN(c2nc(C)nc3sc4c(c23)CCC(C)C4)CC1 (configuration not stated) 15800 nM
C(=N\N(c1ccccc1)c1ccccc1)/c1ccc2c(c1)OCO2 2000 nM
CCOc1ccc(CC(=O)C2C(=O)CCCC2=O)cc1OCC 10000 nM
O=C(N/N=C/c1ccc(Cl)cc1Cl)Nc1ccccc1 1000 nM
COc1ccc2[nH]cc(CCNc3ccnc(-c4ccccc4C)n3)c2c1 316 nM
COc1ccccc1CCn1c(=O)c(-c2ccccc2)nc2cncnc21 1000 nM
N#CCCn1c(=O)c(-c2cc(F)cc(F)c2)nc2cnc(OCc3ccccc3)nc21 6310 nM
COc1ccccc1CNc1ncncc1-c1ccccc1Cl 10000 nM
COc1ccccc1CNc1ncncc1-c1ccccc1C(F)(F)F 15800 nM
N#Cc1cccc(-c2nc3cnc(N4CCOCC4)nc3n(C3CC3)c2=O)c1 2510 nM
CCOC(=O)c1[nH]c2cc3c(cc2c1NC(=O)CN1CCc2ccccc2C1)OCO3 2820 nM
COc1cccc(-c2nccc(NCc3cccc(C)c3)n2)c1 316 nM
Cc1c(C(=O)N/N=C/c2ccccc2)sc(=S)n1C 891 nM
Cc1ccc(-c2nnc(-c3ccc4ccccc4c3)o2)cc1 631 nM
COc1ccc(CCCO[C@@H](Cn2ccnc2)c2ccc(OC)cc2)cc1 15.8 nM
COc1ccc(-c2cc(C(F)(F)F)nc(N3CCOCC3)n2)cc1OC 501 nM
Cc1ccc(OCc2ccc(C(=O)Nc3nccs3)o2)cc1C 631 nM
Cc1cccc(C(=O)O/N=C(\N)c2cccc([N+](=O)[O-])c2)c1 2510 nM
Cn1cccc1C(=O)N1CCC[C@@]2(CCN(c3ccncc3)C2)C1 12600 nM
CCCCC[C@H](O)c1cccc(OCc2ccc3ccccc3n2)c1 794 nM

AC50, inactive:
c1coc(CN2CCN(C(c3cccs3)c3nnnn3C3CCCC3)CC2)c1 (configuration not stated)
